From PubChem
An excerpt weighted towards active compounds, which were near 19% of everything screened.
KB-3-1 cytotox: KB-3-1 parental cell cytotoxicity; KB-3-1 viability, CellTiter-Glo ATP luminescence, 72 h; Potency, µM (titrated, usually from 46.1 µM), actives largely listed as cytotoxic; 400,000 tested, 1.4% active; AID 1347075; further: nearly all actives have a fitted effect of over 60% in size
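Screening of KB-3-1 cells (DMEM, 10% FBS, phenol-red free) ran from lowest to highest compound concentration; after 72 h at 37 °C viability was read luminescently and curves fitted.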
HT1080 IDH1KD tx: toxicity to HT-1080 IDH1 knockdown cells (counter line); 360,000 tested, 2% active; HT-1080 IDH1 knockdown viability, ATP luminescence, 48 h; Potency, µM (doses to about 46.1 µM), inactives show at the top dose activity, negative = toxicity, actives largely listed as cytotoxic;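 further: 0% = DMSO wells and -100% = cell-free medium wells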
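IDH1KD HT-1080 cells, 750/well, RPMI + 5% FBS; compound pinned after 2 h settling; 48 h, 37 °C; CellTiter-Glo luminescence; % activity normalised to DMSO and no-cell wells; curves fitted, classed by r2 and efficacy.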
KB-V1 MDR tox: kills drug-selected multidrug resistant KB-V1 cells. KB-V1 MDR cells viability, CellTiter-Glo, 72 h. Potency, µM (highest dose often 46.1 µM), actives largely listed as cytotoxic. 400,000 tested, 3.4% active; further: nearly all actives have a fitted effect of over 60% in size
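Cytotoxicity toward P-gp-expressing KB-V1 cells was determined as loss of CellTiter-Glo luminescence after 72 h at 37 degrees C. Compounds were tested in quantitative HTS format across a concentration range, with curves fitted to normalized data.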
TDP1 cell noCPT: qHTS for Inhibitors of human tyrosyl-DNA phosphodiesterase 1 (TDP1): qHTS in cells in absence of CPT | DT40 Tdp1-/- hTDP1 cells, no CPT, ATP luminescence, 48 h | 420,000 tested, 15% active | AID 686978, 2013 | Potency, µM (doses to about 46.2 µM), inactives show at the top dose activity change, negative = growth inhibition, usual class: inhibitors; further: nearly all actives have a fitted effect of over 55% in size
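Camptothecin absent (DMSO only). Human TDP1-complemented DT40 knockout cells, 400 cells/well, 37 °C for minimum 48 hr; ATP measured via CellTiter-Glo, 30 min dark incubation, luminescence.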
HT1080NT lethal: kills 2HG-producing HT-1080-NT fibrosarcoma cells. Potency, µM (series often up to 46.1 µM), inactives show at the highest dose activity, negative = less viability, usual class: cytotoxic. HT-1080-NT fibrosarcoma viability, CellTiter-Glo ATP luminescence, 48 h. 360,000 tested, 1.6% active;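 further: NT is the 2HG producing partner of a matched IDH1 knockdown line; 0% = DMSO-treated cells and -100% = media-only wells without cells; nearly all actives have a fitted effect of over 55% in size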
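A 48-hour cytotoxicity screen used HT-1080-NT cells plated 2 hours before compound delivery. ATP-based CellTiter-Glo luminescence measured viability, normalized to DMSO and no-cell controls.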
DT40 TDP1 CPT: growth inhibition of DT40 Tdp1-/-;hTDP1 cells with camptothecin (screen for TDP1 inhibitors) | chicken DT40 Tdp1-/-;hTDP1 cells + 20 nM CPT, ATP luminescence, 48 h | Potency, µM (titrated, usually from 46.2 µM), inactives show top-dose activity change, negative = growth inhibition, actives largely listed as inhibitors | 420,000 tested, 12% active | AID 686979; further: nearly all actives have a fitted effect of over 55% in size
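Chicken DT40 Tdp1-/- cells complemented with human TDP1, 400 cells/well, exposed to compounds plus 20 nM camptothecin for at least 48 h at 37 C; viability read as ATP content by CellTiter-Glo luminescence.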
The depositor's hits bear a star; i = inactive; ? = inconclusive; . = no result shown; [ ] = remark or other dose. The call rests on the fitted dose curve; in most records, active means well fitted curve in the direction sought with a large enough effect; inconclusive means small, poorly fitted or top-dose-only effect, or another doubt; inactive means no such curve, though single readings can be large; an effect the other way counts as inactive or inconclusive. Unless noted, on the % scale 0 is the no-effect control and ±100 the full control effect; potency means the concentration at half of the fitted maximal effect.

SMILES	KB-3-1 cytotox	HT1080 IDH1KD tx	KB-V1 MDR tox	TDP1 cell noCPT	HT1080NT lethal	DT40 TDP1 CPT
COc1ccccc1CNS(=O)(=O)c1ccc(-c2cc(C(F)(F)F)on2)s1	.	.	.	20.6µM*	.	23.1µM*
Cc1ccnn1CCC(=O)N1CCCC(Nc2ccc(C(C)C)cc2)C1 (configuration not stated)	i	-9.4%	?	16.4µM*	-0.5%	20.6µM*
CCCCNC(=O)c1ccc2c(c1)N(C)C(=O)c1ccccc1S2	i	8.9%	i	?	-10.5%	?
Cc1cccc(NC(=O)NC(C)C(c2ccccc2)N2CCN(C)CC2)c1 (configuration not stated)	i	0.3%	i	-2.5%	3.0%	-3.9%
COc1ccc(NC(=S)c2ccncc2)cc1	?	-7.7%	18.4µM*	?	11.7%	-23.5%
CCOC(=O)c1cc(-c2cccc([N+](=O)[O-])c2)nc2[nH]c(=O)[nH]c(=O)c12	i	-1.9%	i	23.1µM*	-2.5%	-17.8%
C/C(=N\Nc1ccc(S(N)(=O)=O)cc1[N+](=O)[O-])c1cccnc1	i	-1.8%	i	-21.9%	7.1%	9.8%
Cc1ccc(C)c(NC(=O)c2sc(Cl)nc2-c2ccccc2)c1	i	10.6%	i	?	8.8%	?
CCOc1ccc(NC(=O)Cn2c(=O)n(Cc3ccc4c(c3)OCO4)c(=O)c3ccc(C(=O)NC4CCCCC4)cc32)cc1	i	.	?	4.61µM*	.	2.59µM*
O=C(NCc1ccccc1)c1cccc(NC(=O)c2ccco2)c1	10.3µM*	4.11µM*	8.2µM*	-4.0%	?	-3.6%
CC1(C(=O)NCCc2c[nH]c3ccccc23)CCN1CC1CCCCC1 (configuration not stated)	i	5.5%	i	?	5.9%	?
Cn1cc(/C=C/C(=O)c2ccccc2)c2ccccc21	i	-19.1%	?	?	-9.5%	-22.8%
Clc1ccc(CN(CC2CCCO2)C(c2cccs2)c2nnnn2C2CCCC2)cc1 (configuration not stated)	?	-12.7%	20.6µM*	6.51µM*	-17.2%	7.31µM*
CC(C)NC(=O)NC(=O)COC(=O)c1ccc(F)cc1F	i	18.5%	i	-14.2%	3.2%	11.9%
COc1cc(/C=C2\SC(c3ccc(C)cc3)=NC2=O)cc(OC)c1O	i	-2.8%	i	?	9.0%	-23.3%
COc1cccc(-c2ccc(NC(=O)C3CCCN(Cc4cc(C)[nH]n4)C3)cc2)c1 (configuration not stated)	i	?	?	?	-16.8%	?
CCOc1ccccc1C(=O)Nc1ccc2nc(N3CCN(c4ncccn4)CC3)cc(C)c2c1	14.6µM*	?	8.2µM*	9.2µM*	?	18.4µM*
CCNC(=O)N(C)c1c(CC)nc2ccc(C(=O)N3CCN(S(=O)(=O)CC)CC3)cn12	i	10.4%	i	6.0%	1.6%	13.1%
Cc1c(Nc2scc(-c3ccccc3)[n+]2-c2ccccc2)c(=O)n(-c2ccccc2)n1C	?	-7.4%	?	20.6µM*	0.2%	?
CCOc1ccccc1NC(=S)NC1CCCCC1	i	?	23.1µM*	?	9.5%	-15.8%
CC(=O)NC1C(Oc2ccc3c(C)cc(=O)oc3c2)OC(COC(C)=O)C(OC(C)=O)C1OC(C)=O (configuration not stated)	?	1.0%	i	-14.6%	0.8%	2.8%
Cc1ccc(CNC(=O)c2ccc3c(c2)NC(=O)C(CS(=O)(=O)Cc2cccc(F)c2)N3)cc1 (configuration not stated)	i	.	i	3.8%	.	-9.7%
Cc1ccc(N2CCN(c3nc4ccc(C)cc4n4nnnc34)CC2)c(C)c1	.	.	.	?	.	-26.6%
COc1ccc(Oc2ncnc3c2oc2ccccc23)cc1	i	.	i	?	.	?
COc1cc(C(=O)NCC(c2ccco2)N2CCCC2)ccc1OCc1c(C)noc1C (configuration not stated)	?	11.1%	10.3µM*	-26.2%	17.6%	-26.0%
SMILES	KB-3-1 cytotox	HT1080 IDH1KD tx	KB-V1 MDR tox	TDP1 cell noCPT	HT1080NT lethal	DT40 TDP1 CPT
O=C1[C@H](Cc2ccccc2)NCCCC[C@H](c2ccc(Cl)cc2)N1Cc1ccc(Cl)cc1	?	-14.8%	?	18.4µM*	-18.6%	23.1µM*
Cc1ccc(C(=O)NCC(=O)OCC(=O)Nc2ncc(C(F)(F)F)cc2Cl)cc1	i	-0.8%	i	22.3%	-13.7%	-4.6%
CC1CC(C)CN(C(=O)c2cccc(N3C(=O)c4ccccc4C3=O)c2)C1 (configuration not stated)	i	-1.0%	i	-21.1%	-9.0%	-9.4%
COc1ccc(CNC(=O)CN2C(=O)COc3ccc(S(=O)(=O)NC4CCCC4)cc32)cc1	i	0.3%	?	1.0%	1.3%	-1.2%
Nc1nnc2c(n1)CCCC2	i	6.4%	i	-1.2%	-1.7%	1.9%
CCOc1ccc2ncc3c(-c4ccc(C)cc4)nn(-c4cccc(F)c4)c3c2c1	i	.	i	-13.7%	.	-16.2%
Cc1ccc(C2C(C#N)=C(N)Oc3n[nH]c(-c4ccccc4)c32)o1 (configuration not stated)	i	-0.4%	i	23.1µM*	-5.8%	13µM*
Cc1c(C(=O)NCc2ccccc2)sc2nc[nH]c(=O)c12	i	.	i	-21.4%	.	-24.0%
CCn1c(SCC(=O)N2CCN(c3ccccc3)CC2)nc2c([nH]c3ccccc32)c1=O	?	11.4%	i	8.2µM*	-0.5%	14.6µM*
COC(C[C@@H]1O[C@@H]1C(=O)COCc1ccccc1)OC	i	-2.5%	i	?	2.5%	18.4µM*
COc1ccc(CC(=O)NCc2ccc3c(c2)CCN3C(C)=O)cc1	.	.	.	-22.7%	.	-22.7%
CCn1cc2nc(SCC(=O)Nc3cc(OC)ccc3OC)n(Cc3ccc(Cl)cc3)c(=O)c2n1	i	.	i	8.2µM*	.	11.6µM*
O=C(OCc1ccccc1)N1CCC2CC1c1cc(-c3ccc4c(c3)OCO4)ccc12 (configuration not stated)	i	2.9%	i	?	-3.0%	14.6µM*
COc1ccc(N(CC(=O)NCc2cccc(OC)c2)S(=O)(=O)c2c(C)noc2C)cc1	i	2.2%	13µM*	-20.9%	5.3%	-20.6%
O=C(NC1(C(F)(F)F)N=C(c2ccccc2)N(Cc2ccccc2)C1=O)c1ccc(F)cc1 (configuration not stated)	i	.	i	?	.	20.6µM*
COc1ccc(CCN2C(=O)N(c3ccc(F)cc3)C(=O)C2CC(=O)Nc2ccccc2)cc1 (configuration not stated)	i	.	i	?	.	?
